Compound activity deposited in PubChem by National Center for Advancing Translational Sciences (NCATS).
Shiga inhibitor: A qHTS for Small Molecule Inhibitors of Shiga Toxin; Vero cells, Shiga toxin protein synthesis inhibition reporter; inhibition, % at 38.7 µM; 290,000 compounds, 9.2% hits; in the data active = inhibition mostly above about 28%, no sharp cut-off; inactive = mostly below about 43%; also: 0% is about no effect
Cycloheximide cs: Cycloheximide Counterscreen for Small Molecule Inhibitors of Shiga Toxin. cell reporter, cycloheximide protein synthesis inhibition counterscreen. max response, %. 300,000 compounds, 12% hits; in the data active = max response mostly above about 13%, no sharp cut-off; inactive = mostly below about 14%; also: read at 38.3 µM for the half of the compounds with a filed dose; 0% is about no effect
Sm TGR inh: qHTS Assay for the Inhibitors of Schistosoma Mansoni Peroxiredoxins; purified TGR, DTNB reduction, TNB absorbance 405 nm; Potency, µM (series often up to 114 µM), for inactives: top-dose activity change, negative = inhibition, most hits filed as inhibitors; 360,000 compounds, 3% hits; AID 485364, 2010; Schistosoma mansoni thioredoxin glutathione reductase (TGR), Q962Y6; also: potency is read from the fitted curve at half-maximal effect; % is scaled to controls: 0 for no effect and ±100 for the full control effect; nearly all actives have a fitted effect of over 60% in size
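Kinetic colorimetric format: TGR-catalysed, NADPH-driven DTNB reduction monitored via TNB absorbance. Enzyme dispensed at 20 nM; compound exposure 15 min at room temperature before reaction start.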
Pf growth 48h: Primary qHTS for delayed death inhibitors of the malarial parasite plastid, 48 hour incubation; P. falciparum luciferase growth in erythrocytes, 48 h; 310,000 compounds, 5.9% hits; Potency, µM (top dose mostly 28.7 µM), inactives show top-dose activity change, negative = inhibition, usual class: inhibitors; also: potency is read from the fitted curve at half-maximal effect; % is scaled to controls: 0 for no effect and ±100 for the full control effect
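Growth was read as firefly luciferase luminescence after a 48 h, 37 C, 5% CO2 exposure of compounds to reporter-bearing P. falciparum cultures (0.1% parasitemia, 2% hematocrit final) in Albumax-supplemented RPMI 1640.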
Pf growth 96h: Primary qHTS for delayed death inhibitors of the malarial parasite plastid, 96 hour incubation | P. falciparum luciferase reporter growth, 96 h | 320,000 compounds, 6.9% hits | Potency, µM (doses to about 28.7 µM), for inactives: at the highest dose activity change, negative = inhibition, hits mostly inhibitors; also: potency is read from the fitted curve at half-maximal effect; % is scaled to controls: 0 for no effect and ±100 for the full control effect
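Compounds incubated with erythrocytes infected by luciferase-expressing P. falciparum (2% hematocrit, 0.05% parasitemia final) for 96 hours, 37 C in 5% CO2. Growth inhibition scored as decreased luciferase luminescence.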
NS1 function inh: qHTS Assay for Inhibitors of Influenza NS1 Protein Function; AID 2326, 2010; 270,000 compounds, 0.4% hits; Potency, µM (highest dose often 46.1 µM), for inactives: top-dose activity, positive = more growth; calls by dose curve; also: potency is read from the fitted curve at half-maximal effect; actives are rising curves; nearly all actives have a fitted effect of over 50% in size
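A cell-based growth assay was used: compounds that relieve NS1-induced slow growth of budding yeast raise OD600. Assay medium was yeast nitrogen base with ammonium sulphate and -URA supplement, pH 6.0, with 2% galactose.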
Numbers without * were called inactive; ? = inconclusive; . = no result shown; + = active, no number. Sampled rows, rich in hits. Any-hit rate of the full collection: about 21%. Unless noted, calls follow the shape of the dose curve; as a rule, active = well fitted curve in the direction sought with a large enough effect; inconclusive = small, poorly fitted or top-dose-only effect, or another doubt; inactive = no such curve, though single readings can be large; an effect the other way counts as inactive or inconclusive.

SMILES | Shiga inhibitor | Cycloheximide cs | Sm TGR inh | Pf growth 48h | Pf growth 96h | NS1 function inh
CCCC(c1nnnn1C(C)(C)CC)N(CCCO)Cc1cc2cc(C)cc(C)c2[nH]c1=O (stereo unspecified) | -8 | -1 | 9% | ? | ? | -4%
CCCSc1nc2sc3c(c2c(=O)n1-c1ccccc1)CCC(C)C3 (stereo unspecified) | . | . | 1% | . | . | .
COc1nc(OC)nc(N2CCC(NC(=O)C(Cc3ccc(C(C)C)cc3)NC(C)=O)CC2)n1 (stereo unspecified) | -2 | -6 | -2% | 10µM* | 11% | -20%
CCSc1nnc2c(n1)OC(C)(C)Nc1ccccc1-2 | 65* | 34* | 5% | 36% | 15% | 5%
O=S(=O)(Nc1nc2ccccc2nc1N1CCc2ccccc2C1)c1ccc(Cl)cc1 | 25* | 71* | -12% | 41% | 27% | -2%
COc1cc2c3cc1Oc1c(O)c(OC)cc4c1[C@@H](Cc1ccc(cc1)Oc1cc(ccc1O)C[C@H]3N(C)CC2)N(C)CC4 | . | . | . | . | . | -5%
Cn1ncc2c(Nc3ccc([N+](=O)[O-])cc3)nc(Cl)nc21 | -6 | -1 | 7% | 6% | -55% | -1%
CCOCCCNc1nc2ccccc2[nH]1 | 34 | 12* | -9% | -1% | ? | -1%
COc1ccc(NS(=O)(=O)c2ccc3oc(SC(C)C(N)=O)nc3c2)cc1 (stereo unspecified) | -16 | 1 | 3% | 2.3µM* | 4.7µM* | 9%
Cc1cc(=O)n2nc(N3CCCC(C(=O)NCc4ccccc4C)C3)sc2n1 (stereo unspecified) | 5 | -1 | -2% | -25% | ? | 7%
CN(C)/C=N/c1sc2c(c1C(N)=O)CCCC2 | 4 | 17 | -2% | ? | 3% | .
O=C(NC1CCSc2ccccc21)c1ccccc1Br (stereo unspecified) | 23* | 24* | 0% | 29% | ? | -28%
COc1ccc(NC(=O)c2nnn(Cc3nc(-c4cc(Br)ccc4OC)oc3C)c2C)cc1 | . | . | -9% | . | . | .
O=C(Cn1c(=O)n(Cc2ccco2)c(=O)c2c3c(sc21)CCCC3)Nc1ccccc1 | -8 | 10 | 50µM* | ? | ? | ?
Cc1oc(-c2ccccc2F)nc1CSCC(=O)N1CCN(c2ccccc2)CC1 | . | . | -2% | . | . | .
Cc1ccc(/C=N/NC(=O)c2ccccn2)s1 | 44* | 49* | -7% | 116% | 168% | 13%
CC(C)Oc1ccc(C(=O)NCc2ccco2)cc1 | 38* | 29* | ? | ? | 58% | -4%
COc1ccc(NC(=O)CN2C(=O)NC3(CCCC3)C2=O)cc1Cl | 23 | -2 | -26% | -8% | -1% | 5%
Oc1nc(Nc2ccc(F)cc2)sc1/C=C1\C=Nc2ccccc21 | 29 | 19 | -34% | 13µM* | ? | 2%
CCc1ccc(-c2cc(C(F)(F)F)n3nc(C(=O)Nc4cnn(Cc5ccccc5C)c4)cc3n2)s1 | -11 | 2 | 4% | ? | ? | 11%
Cc1nc(NC(=O)CC(C)C)sc1-c1csc(Nc2ccc(Cl)cc2Cl)n1 | 19 | 22 | 10% | ? | 9.3µM* | ?
CCOC(=O)c1cn(CC)c2cc(N3CCSCC3)c(F)cc2c1=O | 2 | -5 | 36% | 0.93µM* | -2% | -4%
CCOC(=O)c1c(C)n(-c2ccccc2)c2ccc(OCCN(C)C)cc12 | 17 | -6 | -8% | ? | -13% | 4%
CN1CCN(C(c2ccc(Cl)cc2)c2cc(Cl)c3cccnc3c2O)CC1 (stereo unspecified) | 5 | 3 | 0.35µM* | ? | ? | -104%
O=C(COc1ccccc1)NNc1nc2ccccc2s1 | 63* | 34* | 6% | 25% | 29% | 0%
SMILES | Shiga inhibitor | Cycloheximide cs | Sm TGR inh | Pf growth 48h | Pf growth 96h | NS1 function inh
CC(C)C(=O)Nc1cccc(-c2nc3ncccc3o2)c1 | . | 10 | -7% | -13% | -8% | -9%
O=C(O)c1cc(-c2ccc(C(F)(F)F)cc2)nc2n[nH]c(-c3ccccc3)c12 | . | . | -2% | . | . | .
COc1ccc(C(=O)NCCOc2cccc(OC)c2)cc1 | 35 | 15 | . | 8% | 0% | -3%
O=C(/C=C/c1cccc([N+](=O)[O-])c1)NC(=S)Nc1ccccc1C(=O)O | 20 | 16 | 18µM* | 3% | 2% | .
O=C1C(Cl)=C(N2CCCC2)C(=O)N1c1ccc(F)cc1 | 10 | -2 | 50µM* | ? | 0% | 14%
O=Nc1ccc(O)c2ncccc12 | 44* | 56* | -33% | 1.5µM* | 3.3µM* | 4%
CN(CCc1cnn(C)c1)Cc1nc(CC2CC2)no1 | -10 | 12 | 4% | 49% | ? | 9%
Cn1c(SCC(=O)c2ccccc2)nnc1-c1ccncc1 | -4 | -3 | -15% | 19% | -6% | 2%
COc1ccccc1CCNC(=O)C1CCC(=O)N(Cc2cccc(F)c2)C1 (stereo unspecified) | 37* | 20* | -19% | -10% | ? | -3%
Cc1ccc(CNC(=O)CN(C(=O)C2(C)CC(=O)N=C3C=CC=CN32)c2ccc(F)cc2)cc1 (stereo unspecified) | 11 | 9 | -3% | 17% | 10% | 19%
C/C(=N/OC(=O)c1ccc(F)cc1)c1ccc(C)cc1 | 17 | 13 | 5% | 23% | 39% | -19%
C=CCn1c(O)c(N=Nc2c(C)n(C)n(-c3ccccc3)c2=O)c(=O)[nH]c1=S | -8 | -2 | 2% | -22% | 6.6µM* | -18%
Cc1nnc2sc(SCc3ccccc3Cl)nn2c1=O | 26 | 3 | -20% | ? | ? | .
COc1ccc(C(=O)NCCn2cc(SCC(=O)N3CCOCC3)c3ccccc32)cc1 | -4 | 1 | -1% | 19% | 32% | 5%
Cc1ccc2oc(C(=O)Nc3nc(-c4ccc(F)cc4)ns3)c(C)c2c1 | . | . | 4% | . | . | .
NS(=O)(=O)c1ccc(NC(=O)c2cccc(N3C(=O)c4ccccc4C3=O)c2)cc1 | 4 | -6 | -30% | 9% | 11% | 0%
Cc1c(N=Nc2c(O)[nH]c(=S)[nH]c2=O)c(=O)n(-c2ccccc2)n1C | -10 | -1 | -5% | -16% | ? | -3%
CS(=O)(=O)c1nc(S(=O)(=O)c2ccc(Cl)cc2)c(NCCN2CCOCC2)s1 | -3 | -2 | ? | 0% | -17% | 0%
COc1ccc(/C=C/C(=O)O)cc1S(=O)(=O)NCc1ccccc1 | 26 | -2 | 5% | 74% | 0% | 0%
O=C(NCc1cccc(Cl)c1)c1ccc2c(c1)nc1n2CCOC1 | . | . | -6% | . | . | .
CC(C)CCn1cnc2c(NCc3ccccc3)ncnc21 | 37 | 29* | 0% | . | -29% | -9%
CC(C)Cn1c(SCC(=O)Nc2cc(Cl)c(Cl)cc2Cl)nc(O)cc1=O | . | . | -1% | ? | ? | .
CC(=O)O/N=C/c1c(N2CCOCC2)n(C)c2ccccc12 | -3 | 0 | 1% | 3.7µM* | 3.7µM* | -105%
C1=Nc2ccccc2CN1c1ccccc1 | 93* | 65* | 5% | 126% | -9% | 33%
O=C(NCCC1CCCCN1S(=O)(=O)c1ccc(Cl)cc1)C(=O)NCc1cccnc1 (stereo unspecified) | . | . | -10% | ? | ? | .
CC(C)NC(=O)CSc1nc(Cc2cccs2)nc2ccccc12 | -6 | 1 | -25% | ? | ? | -18%
